Our source for the sensor-assay potency score (higher = more potent) values is the OligoGym collection.
Also: reference of the scale not given here.

One experiment concerns the target CIAPIN1. The experiment is described as follows: pooled miR-30 sensor sort-seq; sequence = guide strand. The note with it: shRNA.
TTGTGAGCCACTTGACTCGTGT gave a sensor-assay potency score (higher = more potent) of -0.0962.
Still for that read-out and setting: the value for TTAACATAAATGACAACAGGAC was -0.72; that for TGTGATCTGAACAAACAGCAGG was -0.776; that for TTAGATGCTGTCTTCACTTTGC was -0.0905.
The same measure, in the same setting: then TTCTTCAGGACACACTCCCTTC, with -0.89; and TGGTCTTTTGATACACAGCAGC, with -1.52.
TAACGCTTGAAGCTTATCCACC gave a sensor-assay potency score (higher = more potent) of -1.25.
In turn, TTGTTATCTACAGCTGTCTCTA registered a sensor-assay potency score (higher = more potent) of -0.353.
Sequence TTGACTTCTCTTTTTCCAGTTC displayed a sensor-assay potency score (higher = more potent) of -0.361.
The same measure, in the same setting: then TCTCAGAGTGAACAAATCCAGA, with -1.26; and TGGAGTAAACTAACAACTCTGA, with -0.493.
The same measure, in the same setting: then TAAGCTGCCTAGAAGAACCCAC, with 0.616.

For a further experiment, the target named is CIR1. Described as above. The note with it: shRNA.
Consider TACTGCTTTCTGAAGTCTCAGT, for which the sensor-assay potency score (higher = more potent) was -0.586.
The same measure, in the same setting: the value for TTCTTCATGAAGCTTTCTCTTC was -0.59; that for TCTCTTCTTAGACTTGTCCTTC was -0.0367; that for TTCTCTTCTTAGACTTGTCCTT was -0.317.
On the same count and under the same terms, then TTTCGTTTCAGTGCAAACCCAC, with -0.179; and TTCTTTAAGATATTGCTGCATC, with -0.396; and TTTTCTTCTCCAGTCGATCTAA, with -0.412.
The same measure, in the same setting: the value for TTTGTGTTTACTTCTGCTCTTC was 0.203; that for TAGACTTGTCCTTCTCTTCAGA was -0.159; that for TTTATTGTTACTCTCACTCTCA was 0.426.
TATCATATGATATTTTCTGTTC came in with a sensor-assay potency score (higher = more potent) of -0.717.
Same read-out and setting: the value for TTGTTCTTTAAGATATTGCTGC was -0.164.

In a further experiment the target is CIRBP. The experiment is described as above. The note with it: shRNA.
In turn, TGTCGTAACTGTCTCTGTAGGA gave a sensor-assay potency score (higher = more potent) of 0.291.
In turn, TCAGAGATCTGTCCGTACTTTG displayed a sensor-assay potency score (higher = more potent) of -1.1.
On the same count and under the same terms, the value for AACTGTCGTAACTGTCTCTGTA was 0.0143.
In turn, TTAGCGTCGTCAATGTTCTCAA registered a sensor-assay potency score (higher = more potent) of -0.0271.
As to TAGCGTCGTCAATGTTCTCAAA, the sensor-assay potency score (higher = more potent) was -1.03.
Regarding TCGTCAATGTTCTCAAAGGTGA, the sensor-assay potency score (higher = more potent) is -0.799.
Still for that read-out and setting: the value for TGTCTGACGACTTGCCTGCCTG was -1.09; that for TACTTTGAGAAGACCTGCTCCA was 0.53; that for TGAGAAGACCTGCTCCAGCGAC was -1.23.
TCTTTCACAACCACCACTTCAG: the sensor-assay potency score (higher = more potent) was -0.118.
ACTGTCGTAACTGTCTCTGTAG yielded a sensor-assay potency score (higher = more potent) of -0.226.
Same read-out and setting: then TAGTAGTCTCTGGAGCCTCCGT, with -1.12; and TCCGTACTTTGAGAAGACCTGC, with -0.634.
Sequence TAACTGTCGTAACTGTCTCTGT showed a sensor-assay potency score (higher = more potent) of 0.0429.
The sequence TCACTGTAGCCACCACTCTGAC had a sensor-assay potency score (higher = more potent) of -1.45.
TTTCACAACCACCACTTCAGAG: the sensor-assay potency score (higher = more potent) was -0.729.
